Shown are actives, neighbours in structure and some others; about 3.4% of the full set was active somewhere.
Sm TGR inh: S. mansoni TGR enzyme inhibition; Potency, µM (titrated, usually from 114 µM), inactives show at the highest dose activity change, negative = inhibition, most hits filed as inhibitors; purified TGR, DTNB reduction, TNB absorbance 405 nm; Q962Y6; actives 3% (n = 360,000); further: nearly all actives have a fitted effect of over 60% in size
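TGR 20 nM + NADPH 100 uM (dispensed conc.), cpd preinc 15 min RT; start with NADPH (500 uM addition) then DTNB (15 mM addition). Kinetic TNB absorbance, 405 nm filter. Four-parameter Hill fit across titration.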
AmpC inh detg: AmpC beta-lactamase inhibition with detergent present; actives 0.041% (n = 370,000); AID 485294; P00811; Potency, µM (highest dose often 114 µM), without a hit: at the top dose activity change, negative = inhibition, most hits filed as inhibitors; AmpC hydrolysis of nitrocefin, absorbance 480 nm, 0.01% Triton;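 further: 0% = no-compound wells and -100% = no-enzyme wells; nearly all actives have a fitted effect of over 25% in size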
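AmpC (5.3 nM in the dispensed reagent) in 20 mM phosphate pH 7.0 with 0.01% (detergent screen) or 0.0001% Triton X-100 was preincubated with compounds for 15 min at room temperature. Nitrocefin was then added from an 800 uM solution, and hydrolysis was followed at 480 nm.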
RE007 growth inh: less growth of the S. pombe RE007 Vpr strain. S. pombe RE007 Vpr strain, BacTiter-Glo ATP luminescence, 24 h. Potency, µM (series often up to 92.2 µM), for the others: at the top dose activity change, negative = less growth, usual class: inhibitors. actives 0.21% (n = 360,000). AID 651644; active means well fitted falling curve with a large enough effect; inconclusive means small, poorly fitted or top-dose-only effect; inactive means no such curve, though single readings can be large or run the other way; further: nearly all actives have a fitted effect of over 50% in size
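Fission yeast strain RE007, carrying one chromosomally integrated HIV-1 vpr copy, was seeded at OD 0.01 in PMG+AL medium with 23 nL pinned compound. After 24 h at 30 °C and 99% humidity, viability was read by BacTiter-Glo luminescence.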
Giardia FBPA inh-1: blocks Giardia fructose-bisphosphate aldolase activity; A8B2U2; AID 2451; actives 0.71% (n = 290,000); purified Giardia FBPA; Potency, µM (doses to about 59.6 µM), inactives show at the top dose activity, negative = inhibition, hits mostly inhibitors; further: nearly all actives have a fitted effect of over 55% in size
Target sequence (A8B2U2 whole entry, looked up): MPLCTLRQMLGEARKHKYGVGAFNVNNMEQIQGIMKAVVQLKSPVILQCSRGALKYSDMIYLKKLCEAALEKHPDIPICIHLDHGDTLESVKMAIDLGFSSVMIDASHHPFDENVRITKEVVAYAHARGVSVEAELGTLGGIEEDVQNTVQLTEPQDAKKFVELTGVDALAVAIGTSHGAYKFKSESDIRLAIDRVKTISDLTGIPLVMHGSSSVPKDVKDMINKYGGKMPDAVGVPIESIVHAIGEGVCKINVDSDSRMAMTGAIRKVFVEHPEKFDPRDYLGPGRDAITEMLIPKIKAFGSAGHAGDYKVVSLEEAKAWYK
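Giardia FBPA (40 nM reagent) was preincubated 10 min at RT with compound (up to 57.5 uM final), then substrate plus GAPDH/TPI/NAD/arsenate coupling system with diaphorase/resazurin was added; resorufin fluorescence (525/598 nm) was read after 20 min.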
AmpC inh no detg: inhibitors of E. coli AmpC beta-lactamase without detergent. AmpC nitrocefin hydrolysis, absorbance 480 nm, 0.0001% Triton. Potency, µM (titrated, usually from 57.1 µM), without a hit: at the highest dose activity change, negative = inhibition, most hits filed as inhibitors. P00811. actives 0.52% (n = 330,000). AID 485341;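 further: plate controls were no compound for no effect and no enzyme for full effect; nearly all actives have a fitted effect of over 20% in size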
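AmpC (5.3 nM in the dispensed reagent) in 20 mM phosphate pH 7.0 with 0.01% (detergent screen) or 0.0001% Triton X-100 was preincubated with compounds for 15 min at room temperature. Nitrocefin was then added from an 800 uM solution, and hydrolysis was followed at 480 nm.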
Giardia growth: Giardia lamblia growth inhibition; Potency, µM (series often up to 57.5 µM), for the others: at the highest dose activity change, negative = inhibition, hits mostly inhibitors; actives 5% (n = 1,500); Giardia lamblia trophozoite growth inhibition; shares compounds with Giardia FBPA inh-1;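 further: trophozoites exposed to compound for 48 h at 37 °C; nearly all actives have a fitted effect of over 70% in size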
Mammalian tox: counter-screen for Giardia aldolase inhibitors: mammalian cell toxicity | mammalian cell viability counter-screen, qHTS | actives 4% (n = 1,500) | shares compounds with Giardia FBPA inh-1 | Potency, µM (top dose mostly 57.5 µM), for the others: at the top dose viability change, negative = toxicity, usual class: inhibitors;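 further: Chinese hamster ovary cells used as mammalian cytotoxicity surrogate; viability measured as cellular ATP by luminescence; compound exposure lasted 48 h before reading; nearly all actives have a fitted effect of over 60% in size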
Giardia FBPA inh-2: confirmation of Giardia fructose-bisphosphate aldolase inhibitors | actives 5% (n = 1,500) | purified Giardia aldolase enzyme activity, qHTS | shares compounds with Giardia FBPA inh-1 | Potency, µM (series often up to 57.5 µM), for the others: at the highest dose activity change, negative = inhibition, usual class: inhibitors; further: nearly all actives have a fitted effect of over 45% in size
Rabbit FBPA inh: rabbit FBP aldolase inhibition by Giardia aldolase hits; shares compounds with Giardia FBPA inh-1; Rabbit muscle FBPA enzyme inhibition, selectivity counter-screen; AID 2794; Potency, µM (titrated, usually from 57.5 µM), for inactives: at the top dose activity, negative = inhibition, actives largely listed as inhibitors; actives 4% (n = 1,500); further: nearly all actives have a fitted effect of over 60% in size
GAPDH coupling: counter-screen for Giardia aldolase inhibitors: GAPDH coupling enzyme | shares compounds with Giardia FBPA inh-1 | GAPDH coupling enzyme counterscreen, biochemical, qHTS | Potency, µM (titrated, usually from 57.5 µM), inactives show at the top dose activity change, negative = inhibition, hits mostly inhibitors | actives 6% (n = 1,500); further: nearly all actives have a fitted effect of over 55% in size
* marks the source's active call; other numbers are inactive results; ? = inconclusive; / = not tested or not shown; ! = not confirmed by another sample; [ ] = dose if it differs, or a comment. Unless noted, the call rests on the fitted dose curve; in most records, active means well fitted curve in the direction sought with a large enough effect; inconclusive means small, poorly fitted or top-dose-only effect, or another doubt; inactive means no such curve, though single readings can be large; an effect the other way counts as inactive or inconclusive. Unless noted, on the % scale 0 is the no-effect control and ±100 the full control effect; potency means the concentration at half of the fitted maximal effect.

SMILES | Sm TGR inh | AmpC inh detg | RE007 growth inh | Giardia FBPA inh-1 | AmpC inh no detg | Giardia growth | Mammalian tox | Giardia FBPA inh-2 | Rabbit FBPA inh | GAPDH coupling
CCCC1=NN2C(=N)/C(=C\c3ccc(SCc4ccco4)o3)C(=O)N=C2S1 | ? | -16.9% | -3.1% | -23.0% | -52.2% | / | / | / | / | /
O=C(c1ccccc1)c1ccccc1N1C(=O)C=CC1=O | 0.562µM* | ? | 35.5µM* | 15.8µM* | -3.4% | -7.3%[10.4 µM] | 7.1% | -9.7% | -18.7% | -20.6%
O=S(=O)(Nc1ccc(Cl)cc1)c1ccc(N2CCOCC2)c(NC(=S)NCCN2CCOCC2)c1 | -9.1% | -10.8% | -19.7% | 5µM* | 40.6% | -0.8%[38.3 µM] | 3.0% | ? | 39.8µM* | 39.8µM*
CCCSc1nc2ccccc2c(=O)n1-c1ccccc1OC | 7.9% | -5.8% | / | / | / | / | / | / | / | /
CCc1nnc(N/N=C/c2cccs2)n1N | -5.3% | -6.7% | -9.6% | 5µM* | -30.0% | ? | ? | 12.6µM* | 12.6µM* | 12.6µM*
Nc1nnc(-c2ccc(Cl)c([N+](=O)[O-])c2)s1 | -14.2% | -13.5% | -8.0% | -1.4% | -29.9% | / | / | / | / | /
O=C(NC(N1CCOCC1)C(Cl)(Cl)Cl)c1ccc(F)cc1 (centres undefined) | / | -4.4% | -14.2% | 0.4% | -10.5% | / | / | / | / | /
COc1ccc(NC(=O)C2CCN(S(=O)(=O)c3cc(-c4noc(C)n4)ccc3C)CC2)cc1 | 4.1% | -1.8% | / | / | / | / | / | / | / | /
S=c1nc[nH]c2nc[nH]c12 | 15.8µM*! | ? | 8.2%[18.4 µM] | 7.94µM* | -13.3% | 17.3%[38.3 µM] | 7.94µM* | ? | 5.2% | -5.8%
Cc1nc(NCc2ccco2)c2cn[nH]c2n1 | / | / | 12.1% | / | / | / | / | / | / | /
COc1cccc(C(=O)OCCCOC(=O)c2cccc(OC)c2OC)c1OC | / | / | -2.4% | / | / | / | / | / | / | /
CCc1nnc(N/N=C/c2c(Cl)cccc2Cl)n1N | 0.5% | -2.0% | -12.7% | ? | 81.8% | / | / | / | / | /
COc1cc(/C=C(\C#N)C(=O)c2c[nH]c3ccccc23)cc(OC)c1O | -2.3% | 7.5% | 2.7% | 7.92µM* | -34.2% | -18.2% | 3.0% | 2µM* | ? | ?
N/C(=N\S(=O)(=O)c1cccs1)c1ccccc1Cl | 0.0% | -1.0% | 1.7% | / | -7.1% | / | / | / | / | /
Oc1c(/C=N/c2ncn[nH]2)ccc2ccccc12 | 31.6µM* | ? | -5.4% | 8.89µM* | -13.5% | 19.5% | 6.0% | 8.91µM* | 39.8µM* | ?
Cc1nnc(SCC(=O)NNC(=O)c2ccccc2)n1-c1ccccc1 | 7.5% | -1.7% | 7.5% | -1.7% | -4.0% | / | / | / | / | /
CC(C)OC(=O)CC1C(=O)NCCN1C(=S)NC(=O)c1ccccc1 (centres undefined) | / | 0.1% | 5.9% | 11.2µM* | 1.0% | -12.7% | 11.3% | 6.6% | 5.5% | 8.3%
CC(C)(C)c1[nH]ncc1[N+](=O)[O-] | 10.0% | 3.3% | -0.1% | -0.6% | -19.3% | / | / | / | / | /
COc1ccc(CNC(=O)CC2C(=O)NCCN2CC(C)(C)C)c(OC)c1 (centres undefined) | -19.7% | 4.3% | 0.0% | -12.1% | 10.0% | / | / | / | / | /
